Measurements published in ChEMBL document CHEMBL3988442, “University of Dundee, Small-Polar-MMV Screening Library” (2021).
Screen size: about 48,000 compounds; about 13,000 (27%) showed an effect of 50% or more. The list shows a part of the results.

System: Wolbachia pipientis
Test: Anti-Wolbachia Cell-Based Screen
Format: functional
Parameters: scale not given: in the data most compounds retested in dose-response had high values
Details: 5 µM

Compound | Percent Effect [%]
CC(C)c1ccc(O)c(C(=O)NCc2cc[nH]n2)c1 | -15.09
O=C(O)CC1COCCN1C(=O)C1(c2ccc(Cl)cc2)CCC1 (centres undefined) | 14.34
CN(c1ccc(F)c(F)c1)S(=O)(=O)c1cc(C(=O)O)cs1 | 2.683
Cc1ccc(NC(=O)CCC2CC2)cc1N1CCOC1=O | -7.551
O=C(C1CCC1)N1CCCC1c1nnc2n1CCCCC2 (centres undefined) | -4.579
Cc1nc2c(c(NC(C)C)n1)CCN(C(=O)CCO)CC2 | 103
N#Cc1ccccc1N1CCN(C(=O)NCC(=O)N2CCCC2)CC1 | -1.371
O=C(c1cccc(CNS(=O)(=O)c2ccccc2F)c1)N1CCCC1 | 1.767
COC(=O)C1CCN(C(=O)c2ccc(N(C)S(C)(=O)=O)c(C)c2)CC1 | -6.417
CCOCC1CN(C(=O)c2ccnnc2)Cc2cnn(C)c21 (centres undefined) | 100.5
CCOC(=O)c1sc(NC(=O)CN2C(=O)CCC2=O)c(C#N)c1C | 132.7
CN(Cc1cnn(C)c1)C(=O)NC1CCN(c2ncccn2)CC1 | -3.223
Cn1cc(C2CCCN2C(=O)Cc2n[nH]c3ccccc23)cn1 (centres undefined) | -7.231
COc1cccc(CNc2cnn(C)c(=O)c2Cl)c1 | -15.43
Cc1cc(C(=O)N2CCC(c3nccn3Cc3ccncc3)CC2)no1 | -16.29
CCc1cc(C(=O)N2CCCC(Cc3ccc(NC)nn3)C2)on1 (centres undefined) | 109.6
Cc1nc(CN2CCCn3cnc(COC(C)C)c3C2)cs1.O=C(O)C(F)(F)F | 6.346
Cc1cnc(CC2COCCN(C(=O)c3cncs3)C2)cn1 (centres undefined) | 133.5
CC(NC(=O)CCn1cccn1)c1cccs1 (centres undefined) | -33.21
OC[C@@H](O)CN(CCC(F)(F)F)c1ncccn1 | -5.207
O=C(Nc1c(F)cccc1Oc1ccccc1)C1CCS(=O)(=O)C1 (centres undefined) | 2.058
CCN(Cc1ccncc1)C1CCCN(Cc2ccc(F)cc2Cl)C1 (centres undefined) | -7.648

Compound | Percent Effect [%]
Cc1cnccc1NCCn1ccnc1C1CCCCC1 | 3.788
COc1ccc(CNC(Cc2ccsc2)c2ccc(C)cn2)c(OC)c1 (centres undefined) | 101.2
Cc1nc(C)n(C2CCCN(C(=O)c3cnc[nH]3)C2)n1 (centres undefined) | 5.274
Cc1cc(NS(=O)(=O)c2ccc(C(=O)O)cc2F)ccc1F | 102.3
O=C(CC1COCCN1)NCCc1nc(Cc2ccccc2)no1 (centres undefined) | 18.61
CN1CCS(=O)(=O)[C@@H]2CCN(C(=O)c3ccccc3)CC[C@@H]21.O=C(O)C(F)(F)F | -7.841
CNC(=O)c1cc2c(nc1NCC(C)C)CCN(c1ncccn1)CC2.O=C(O)C(F)(F)F | -3.442
COc1ccc(C(=O)N2CC[C@](C)(O)[C@H](C)C2)cc1N1CCOCC1 | 0.3479
Cn1cnc(NC(=O)C2CC(=O)N(c3cccc(F)c3)C2)n1 (centres undefined) | 77.24
CCC(C)(CC(=O)OC)NC(=O)c1ccc(C(C)=O)cc1 (centres undefined) | 5.798
CCn1cnnc1CCNC(=O)c1ccc(F)c(Br)c1 | -6.891
O[C@H]1[C@H](n2cc(-c3ccccc3)nn2)c2ccccc2C12CCNCC2 | -3.237
O=S(=O)(NCCN1CC=CC1)c1cncc(Cl)c1 | -9.615
CC(C)COC(C)C(=O)NCc1ccccc1 (centres undefined) | 129.5
CC(C)c1noc(CN2CCCC2c2noc(C(C)C)n2)n1 (centres undefined) | 108.9
NC(=O)C1CN(C(=O)C2(c3ccc(F)cc3F)CCCC2)CCO1 (centres undefined) | -8.523
O=C(NCC1CC1)C1CN(C(=O)c2cccnc2)CC12CCOCC2 (centres undefined) | 0.4189
Cc1cc(C)cc(N(C)S(=O)(=O)c2cc3c(c(C(=O)O)c2)OCCO3)c1 | -3.92
CCCC(=O)N1CCc2c(CNS(C)(=O)=O)cncc2C1.Cl | 100.5
O=C(NCC1(O)COCCN(Cc2cccc(O)c2)C1)c1cscn1 (centres undefined) | 117.5
CNc1ccc(CC2CCCN(C(=O)c3cnco3)C2)nn1 (centres undefined) | 129.2
O=C(c1ccc(-n2cccn2)nc1)N1CCCC(c2cnccn2)C1 (centres undefined) | 143.5

Compound | Percent Effect [%]
CCC(=O)NCC(=O)NCC1(c2c(F)cccc2F)CCCC1 | -0.7519
COCCCNc1c(-c2ccccc2)c(=O)c1=O | 111.1
COc1ccc(Cn2c(=O)n(C)c(=O)c3sccc32)cc1 | 5.606
CCc1nc(C2CCCN2CCc2ccccn2)no1 (centres undefined) | 17.85
CN1C[C@@H]2CN(C(=O)NCc3cccc(F)c3)CCC[C@]2(C(=O)O)C1.O=C(O)C(F)(F)F | -0.5828
COc1ccc(CN2C[C@@H](F)[C@@H](OCc3nc4cnccc4[nH]3)C2)cn1 | -7.55
NC(=O)N1CCCC(C(=O)NCc2noc(Cc3ccccc3)n2)C1 (centres undefined) | 9.14
Cn1cnnc1C1CCCN(C(=O)c2cc(Cl)c3c(c2)OCO3)C1 (centres undefined) | -3.548
Cc1nc2cc(F)ccc2cc1C(=O)N1CCN(CC(C)O)CC1 (centres undefined) | -9.577
O=C1N(Cc2cccnc2)C[C@H]2CN(S(=O)(=O)c3ccccc3)CCN12 | -1.281
Cc1nccn1-c1ccccc1CNC(=O)c1cn(CCN)nn1 | 1.636
Cc1csc2c(=O)n3c(nc12)CCN(C(=O)c1ccnn1C)CC3 | 126.7
CS(=O)(=O)N1CC(=O)N(CCCc2ccccc2)CC(O)C1 (centres undefined) | 96.22
Cc1nc(N2CCN(C(=O)c3ccc(O)cc3)CC2)c2cnn(C)c2n1 | 3.35
Cc1ccc(Cl)c2ccc(NC(CO)CO)nc12 | -18.64
CN(CC1CN(CCn2cc(C#N)cn2)CCO1)c1cccnn1 (centres undefined) | -17.7
Cn1ccnc1-c1cccc(NC(=O)NCC(=O)NC(C)(C)C)c1 | -2.22
CCCC(=O)N(Cc1ccncc1)C(C)CC (centres undefined) | -14.56
COc1ccc2cc(CN(C)CCc3cn[nH]c3)c(=O)[nH]c2c1 | -3.299
CN(C)C[C@H]1OC[C@@H]2CCN(C(=O)c3ccc[nH]3)C[C@@H]21.O=C(O)C(F)(F)F | -11.36
CCn1cc(CN2CCCN(C(=O)c3c(C)oc(C)c3C)CC2)cn1 | 105.9
COCc1nc(CNC2CCCc3c2cnn3C(C)(C)C)cs1 (centres undefined) | -7.69

Compound | Percent Effect [%]
Cc1nc(C(C)(C)C)sc1C(=O)NCCn1ccnc1 | 6.238
O=C(CCc1cscn1)N1CCCC(n2ccnc2)C1 (centres undefined) | -7.112
CC(Cc1ccco1)NC(=O)CSc1nnc[nH]1 (centres undefined) | -0.3206
O=C(Nc1ccc(F)cc1)N1C[C@H]2CC[C@@H]1CN(Cc1cccnc1)C2 | -11.36
CCCc1n[nH]c(C2CN(C(=O)c3cccc4cn[nH]c34)CCO2)n1 (centres undefined) | 108.2
COC(=O)N1CCC(c2nnc(Cn3ccnc3)n2C)CC1 | 110.5
Cc1cnn(CC2CC2)c1NC(=O)c1cccnc1O | -0.1453
Cc1ccc2nc(NCCN3CCOCC3)n(C)c(=O)c2c1 | 2.729
O=C(c1ccncc1)N1CCC(O)(Cn2ccc3ccncc32)CC1 | -4.152
CN(Cc1ccon1)C(=O)C1CC(=O)N(Cc2cccnc2)C1 (centres undefined) | 3.448
CCc1ccc(C2CC(=O)Nc3n[nH]cc32)o1 (centres undefined) | 13.18
CC(C)(C)n1ncc2c(=O)[nH]c(N3CCN(CCO)CC3)nc21 | 1.466
CCN(Cc1ccoc1)C(=O)c1ccc(C)c(S(N)(=O)=O)c1 | 0.3555
Cc1ccc2c(c1)CN(C(=O)c1cccs1)C(CN(C)C)CO2 (centres undefined) | 64.15
CCC(C)Nc1ccc2c(c1)C1(CCOCC1)C(=O)N2c1ccccc1 (centres undefined) | 13.06
Cc1cc(NC(=O)C(C)N2CCN(c3nccs3)CC2)on1 (centres undefined) | -1.934
CC(=O)c1c(C)nn(CC(=O)N2Cc3cnc(CC(C)C)nc3C2)c1C | -0.1145
COCCN1CCC(CNC(=O)C2(S(C)(=O)=O)CCCC2)CC1 | -5.804
O=S(=O)(Nc1cnc(N2CCCC2)nc1)c1ccc(C(F)(F)F)cc1 | 2.34
Cc1cc2c(c(=O)n1CCC(=O)O)C=CC(C)(C)O2 | 159.6
CCNC(=O)CN1CCC(c2cc(OC)cc(OC)c2)C1 (centres undefined) | -11.46
CC(=O)NCCCOc1c(C)cccc1Cl | -7.084

Compound | Percent Effect [%]
CCOc1ccc(CN(C)C2CCN(c3cc(C)nn3C)C2=O)cc1 (centres undefined) | -7.061
Cc1cccc(C(=O)N2CCN(S(C)(=O)=O)[C@@H](C)C2)c1C | -0.07044
COc1cccc(C(=O)N2CCN(C(=O)CCCc3cn[nH]c3)CC2)c1 | -9.764
CCn1nnc(NCc2cc(Cl)cc(Cl)c2OC)n1 | 112
COCc1n[nH]c2c1CN(Cc1ccccn1)C2.O=C(O)C(F)(F)F | -21.53
Cc1ccc(CCNC(=O)c2cccnc2)o1 | -1.027
O=C(CCc1cccc(Cl)c1)NS(=O)(=O)Cc1ccon1 | -7.174
CC(C)c1cc(NCC(O)c2ccc(F)cc2)n2nccc2n1 (centres undefined) | -15.19
Cc1cc(C(=O)N2CCOC(c3ccc(Cl)c(Cl)c3)C2)[nH]n1 (centres undefined) | -12.35
O=C1CC(NS(=O)(=O)c2ccc(Br)cc2)CN1 (centres undefined) | 151.1
CC(C)c1nc(CCNC(=O)NCc2ccnc(N(C)C)c2)cs1 | 6.649
CC(C)c1nccc(CN(C)Cc2cccc(-n3cccn3)c2)n1 | 104.6
Cc1cccc(CN2C(=O)CCC23CCN(C(=O)c2ccco2)CC3)n1.O=C(O)C(F)(F)F | 108.9
COCCCNc1nccc(-c2c[nH][nH]c2=O)n1 | 1.466
CN(C)CCn1c2c(ccc1=O)CCN(C(=O)c1cccs1)CC2.O=C(O)C(F)(F)F | 111.2
NC(=O)N1CCCC(c2nc(-c3cccnn3)no2)C1 (centres undefined) | -17.63
CNC(=O)CN1CC[C@H]2CN(C(=O)c3cccn3C)C[C@H]2C1.O=C(O)C(F)(F)F | 94.61
COC(=O)CCNC(=O)c1coc(COc2ccc(F)cc2)n1 | -5.567
COCCC(=O)N1CCC(c2ncncc2-c2ccnc(N)c2)C1 (centres undefined) | 107.7
CCCC1CCN(C(=O)c2coc(COc3ccc(OC)cc3)n2)C1 (centres undefined) | 13.18
O=C(c1ccno1)N1CCOC[C@H](Oc2ccccc2)C1 | -14.73
